Records with an inconclusive call do not appear. Active and inactive are the calls of the source. Calls come from the whole dose curve; as a rule, active = well fitted activation curve with a large enough effect in the signal ratio in the repeat runs (not every such curve was filed as active); inconclusive = weak or mixed curves, or effect the other way; inactive = flat fitted curve, though single readings scatter; the % refers to the signal ratio.
Experiment: qHTS assay to identify small molecule agonists of the endoplasmic reticulum stress response signaling pathway (AID 1159516)
Conditions: ESRE-bla HeLa, ER stress beta-lactamase reporter, 5 h; series mostly up to 61 µM; activation: at the top concentration
In short: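 Tox21 10K library screened in quantitative HTS format on ESRE-bla HeLa cells, a beta-lactamase reporter under ER stress response element control; 5 hr treatment, FRET read.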
% is set by controls: 0 for no effect and ±100 for the full control effect.

| SMILES | activation |
| --- | --- |
| CCC(=O)O[C@]1(C(=O)CCl)[C@@H](C)C[C@H]2[C@@H]3CCC4=CC(=O)C=C[C@]4(C)[C@@]3(F)[C@@H](O)C[C@@]21C | -3.1% (inactive) |
| CCC(C)O (stereo not given) | 0.545% [at 78.8 µM] (inactive) |
| Cc1cc(C(=O)O)ccc1[N+](=O)[O-] | -1.82% (inactive) |
| COC(C)(C)CCO | -0.579% (inactive) |
| CCCCC(=O)OCC(=O)[C@H]1[C@H](C)C[C@H]2[C@@H]3C[C@H](F)C4=CC(=O)C=C[C@]4(C)[C@@]3(F)[C@@H](O)C[C@@]21C | -0.211% (inactive) |
| CCCCCCCCCOS(=O)(=O)O | -0.118% (inactive) |
| N=c1ccn2c(n1)O[C@H]1[C@H](O)[C@@H](CO)O[C@H]12 | -6.19% (inactive) |
| C[C@H](CCC(=O)O)[C@H]1CC[C@H]2[C@@H]3CC[C@@H]4C[C@H](O)CC[C@]4(C)[C@H]3C[C@H](O)[C@]12C | 2.35% [at 78.8 µM] (inactive) |
| CNCCCCOc1ccccc1Cc1ccccc1 | 1.02% (inactive) |
| CC1=CC=C(C(C)C)CC1 | 0.144% (inactive) |
| O=C(O)c1ccc(S(=O)(=O)O)cc1C(=O)O | 0.274% [at 78.8 µM] (inactive) |
| c1cc(CCCc2ccncc2)ccn1 | -0.971% (inactive) |
| Cc1ccc(C(C)OC(=O)C2(C)CCC(C(=O)O)C2(C)C)cc1 (stereo not given) | 2.29% (inactive) |
| CCOc1ccc(O)cc1 | -3.59% (inactive) |
| Nc1cccc([N+](=O)[O-])c1 | -0.866% (inactive) |
| C[N+](C)(C)CCOC(=O)CCC(=O)OCC[N+](C)(C)C | -0.68% (inactive) |
| CC1(c2ccccc2)OC(C(=O)O)=CC1=O (stereo not given) | 2.79% (inactive) |
| CCCCC(CC)COC(=O)CCCCCCCCC(=O)OCC(CC)CCCC (stereo not given) | 0.533% (inactive) |
| CCOC(=O)COC(=O)c1cc(Oc2ccc(C(F)(F)F)cc2Cl)ccc1[N+](=O)[O-] | -0.0817% (inactive) |
| CC(CSC(=O)c1ccccc1)C(=O)N1C[C@@H](Sc2ccccc2)C[C@H]1C(=O)O (stereo not given in full) | 2.82% [at 28.5 µM] (inactive) |

— PubChem BioAssay (Tox21)
